These results are taken from ChEMBL document CHEMBL4513216, “Probing the Open Global Health Chemical Diversity Library for Multistage-Active Starting Points for Next-Generation Antimalarials” (ACS Infect Dis, 2020).

SMILES strings stand for the structures. The whole screen tested about 68,000 compounds, of which about 2,700 (4%) showed an effect of 50% or more. The sample holds strong results, similar compounds and a random draw of the others, so the mix is not that of the screen.

In the test the test system is Plasmodium berghei. Kind of test: Screen against P. berghei liver stage (PbLuc), transformed with Luciferase, at 2uM. The test is classed as functional, HepG2. The conditions noted are these: tested at 2 uM.
For the molecule `Cc1cccnc1NC(=O)c1ccc(-n2cncn2)nn1`, the INHIBITION is 9.92%. For the molecule `CCn1ccnc1CN1CCN(Cc2ccc(C#N)cc2)CC1`, the INHIBITION was found to be 71.23%. Regarding `CS(=O)(=O)N1CCc2sc(C(=O)NCc3ccccc3)cc21`, the INHIBITION is on record as 38.62%. Turning to `O=C(NCCc1ccncc1)C1CCN(Cc2ccco2)CC1`, the INHIBITION was found to be -0.55%. As for `CCOc1ncccc1Cn1cc(-c2nccn2C)nn1`, the INHIBITION is on record as -3.38%. As to `CC1CN(C)c2ccccc2CN1C(=O)NCc1ccon1` (centres undefined), the INHIBITION was found to be 16.79%. On to `O=S(=O)(NCC1(c2cccs2)CCOCC1)c1ccc2c(c1)OCCO2`, for which the INHIBITION is -12.08%. To `CCOc1cccc(C(=O)N2CCN(c3nccc(OC)n3)CC2)c1` belongs 8.37%. Take `CCn1ncc(CN2CCN(C(=O)Cn3cc(Br)c(C)n3)CC2)c1C`: the INHIBITION is -22.24%. In the case of `COc1cc(C)nc(N2CCN(C(=O)COCC3CC3)CC2)n1`, the INHIBITION is 4.19%. Take `O=C(CN1CCCc2sccc2C1=O)NC1CCc2nccn2C1` (centres undefined): the INHIBITION amounted to -4.89%. For the molecule `CCc1sc(-c2nnc(CNC(C)Cn3cc(C)cn3)o2)cc1C` (centres undefined), the INHIBITION was found to be -11.19%. As for `Cc1cc(CN2CC[C@H]3[C@H]2CCN3S(C)(=O)=O)oc1C`, the INHIBITION is reported as -12.98%. As to `CN1CCN([C@@H]2CN(C(=O)c3cc4cccc(F)c4[nH]3)C[C@H]2O)CC1`, the INHIBITION turned out to be -17.65%. To `CN(C)C(=O)c1cccc(C[S+]([O-])CC(=O)NC2CCCC2)c1` (centres undefined) belongs -13.12%; to `Cc1cc(C)c(CCNC(=O)CN2CCCN(C(N)=O)CC2)c(C)c1`, 66.74%.

As to `N[C@H]1CN(C(=O)c2ccc(Cl)cc2O)C[C@@H]1C1CC1`, the INHIBITION was -6.83%. In the case of `CC(C)c1cnc(CN2C(=O)CC3(CCSC3)C2=O)o1` (centres undefined), the INHIBITION is -21.1%.

For the molecule `Cc1ccc(CC(=O)N2CCCC(n3ccnc3C(C)C)C2)cn1` (centres undefined), the INHIBITION is reported as 28.65%. Take `Cc1ccc(C)c(CC(=O)NC2CCS(=O)(=O)CC2)c1`: the INHIBITION is reported as 29.13%. Consider `CC(=O)N1CCC(C(=O)NCc2ncc(-c3ccccc3)o2)CC1`, for which the INHIBITION is given as 45.67%. As for `O=C(NCc1cc[nH]n1)NCC(c1ccco1)N1CCCC1` (centres undefined), the INHIBITION was -4.1%. The figure for `COc1cccc2c1OCC(C(=O)N(C)CCCc1cnn(C)c1)C2` (centres undefined) is 27.75%; for `COCCN1C(=O)[C@@H]2CC[C@H]1CN(C(=O)COc1ccc(F)c(Cl)c1)C2` it is 38.83%; for `CCC(=O)N1CCc2nc(N3CCOCC3)nc(N(C)C)c2CC1` it is 54.62%. To `COc1ccc(C2=CCN(C(=O)C3CCN(C)C(=O)C3)CC2)cc1` (centres undefined) belongs 17.39%; to `FC(F)(F)c1ccc2nc([C@H]3CCN(C4CCOCC4)C3)[nH]c2c1`, 54.16%. Consider `CN(C)CC(=O)N1Cc2nc(C(=O)NCc3ccncc3)oc2C1`, for which the INHIBITION was 52.08%. Turning to `c1ccc(-c2ncn(CCCN3CCOCC3)c2-c2ccncc2)cc1`, the INHIBITION is reported as 64.9%.

Turning to `CNC(=O)CN1CCOCC2(CN(CCC(F)(F)F)CCO2)C1` (centres undefined), the INHIBITION is recorded as 53.46%. Take `COC(=O)CNC(=O)CSCc1nc(O)c2cc(C(C)C)sc2n1`: the INHIBITION worked out at 5.36%. Regarding `Cc1ccsc1C(=O)N(C)Cc1ccncc1`, the INHIBITION is listed as -32.02%. For the molecule `CCS(=O)(=O)N1CCC2(CC1)CN(C(=O)N(C)C)Cc1ccccc12`, the INHIBITION is given as 6.79%. To `CCc1ncc(S(C)(=O)=O)c(C2CCCNC2)n1` (centres undefined) belongs 18.8%; to `Cn1cc(C(=O)NCc2ccc(OC3CCCCC3)nc2)ccc1=O`, 2.66%. To `CC(C)N(CC(N)=O)C(=O)c1cnc(-c2ccc3c(c2)OCO3)s1` belongs 75.8%; to `COCC(NC(=O)c1ccc[nH]1)c1cccc(C(F)(F)F)c1` (centres undefined), 11.28%; to `OC(CN1CCN(CC2CCCCC2)CC1)c1ccccc1` (centres undefined), 12.55%.

For `CCc1nccn1-c1cncc(C2CCCN2)n1` (centres undefined), the INHIBITION is recorded as -21.99%.

As for `Cc1nccn1C1CCCN(C(=O)c2sccc2-n2cnnn2)C1` (centres undefined), the INHIBITION is listed as -13.92%. To `O=C(NCCc1ccccc1Cl)NCC1(O)CCSC1` (centres undefined) belongs -41.73%; to `Cc1cc(CN2C[C@@H]3COC[C@]3(COCC(=O)N(C)C)C2)no1`, 64.37%. As to `CC(C)NC(=O)c1ccc(NC(=O)NC(C)c2ccccn2)cc1` (centres undefined), the INHIBITION is on record as 2.26%. For the molecule `CCOCc1nnc(NCc2cccnc2)o1`, the INHIBITION was 54.29%. For `Cc1ccc(C(=O)N2CC3(CCCCC3)c3cc(C(=O)O)ccc32)cn1`, the INHIBITION is -46.89%.

Consider `O=C(NCCCO)Nc1cccc(Cl)c1F`, for which the INHIBITION was -5.28%. For `CN(C)C[C@@H]1CN(C(=O)c2cc(-c3ccccc3)n[nH]2)C[C@@H]1CO`, the INHIBITION is recorded as -40.44%.

On to `O=C(c1cccc(F)c1)N1CCC2(CC1)CN(c1ccccn1)CCO2`, for which the INHIBITION was found to be -29.13%. To `CCN(CCNC(=O)Nc1nnc(C)s1)C(=O)OC(C)(C)C` belongs 57.98%; to `COCCN1C[C@@H]2CC[C@H]1CN(CC(=O)Nc1ccn(C)n1)C2`, 5.28%; to `CC(NCC1CCN(CCO)CC1)c1ccc(F)c(Cl)c1` (centres undefined), -111.19%. Take `Cn1c(CCCNC(=O)Nc2cn[nH]c2)nc2ccccc21`: the INHIBITION was 29.13%. To `Cc1cc2nc(SCC(=O)N3CCOCC3)n(CC(C)C)c(=O)c2[nH]1` belongs 50.74%; to `CCCc1cnc(C)nc1N1CCC(Cn2cc(CO)nn2)CC1`, 9.69%; to `CCc1nsc(N2CCCN(C(=O)c3ccc(CC)o3)CC2)n1`, -2.93%. To `CC(C)C(=O)NCCCn1ncc2c(Cl)cccc21` belongs -7.01%. On to `O=C(COCC1CC1)N1CCCC(n2ccnc2)C1` (centres undefined), for which the INHIBITION came to 67.53%. As for `Cc1c(NC(=O)c2cnc[nH]2)cccc1C(=O)NC(C)(C)C`, the INHIBITION is given as 5.41%. To `CN(CCc1ccccn1)Cc1nccn1Cc1ccccc1` belongs -9.98%; to `CCNC(c1cccnc1)c1ccc(F)cc1F` (centres undefined), 53.98%. As for `Cc1cccc(C)c1OC1CN(C(=O)C2CCCN(C(=O)N(C)C)C2)C1` (centres undefined), the INHIBITION is listed as 10.04%. Consider `CN1CCN(C(=O)Cc2ccc(S(=O)(=O)C(F)F)cc2)CC1`, for which the INHIBITION amounted to 63.39%. In the case of `O=C1CC2(CCN(c3nncs3)C2)CN1c1ccccc1` (centres undefined), the INHIBITION is recorded as -5.44%.

In the case of `Cn1cnc(S(=O)(=O)NCC2(O)CCc3ccccc3C2)c1` (centres undefined), the INHIBITION is reported as 53.33%. For the molecule `Cc1nn(C)c(C)c1C1CCCN1Cc1cccc(C(N)=O)c1` (centres undefined), the INHIBITION is reported as 15.91%. As for `COc1ccc(CC(=O)NC(C)c2nc3cccnc3n2C(C)C)cc1` (centres undefined), the INHIBITION came out at -39.63%. The figure for `CS(=O)(=O)Cc1nc(CNc2ccc(F)c(F)c2)cs1` is 56.49%. The figure for `O=C(NC[C@H]1OC[C@@H](NCc2ccccc2F)[C@@H]1O)c1ccc(F)cc1` is -13.88%; for `CN(C)C(=O)CN1C[C@H]2CC[C@@H](C1)N(Cc1cccc(Cl)c1Cl)C2` it is -14.32%; for `CC(C)N1CCC(N2CCOC3(CCCC3)C2)C1=O` (centres undefined) it is -0.75%. Turning to `OC(CN1CCN(CC(F)F)CC1)c1ccc(Br)cc1` (centres undefined), the INHIBITION worked out at 15.84%. As for `O=C(Cc1ccccc1)NCCNCc1cccc(O)c1`, the INHIBITION is on record as 31.57%.

Consider `Cc1cc(C(F)(F)F)nc(N2CCN(Cc3nccn3C)CC2)n1`, for which the INHIBITION is 10.91%. With `CN(C)S(=O)(=O)N1CCC(c2nnc(C(F)(F)F)o2)CC1`, the INHIBITION is 14.97%. Take `Cc1ccc(N2C[C@H]3CCC[C@@H](CN4CCOCC4)[C@H]3C2)nn1`: the INHIBITION is on record as -7.49%.

Regarding `COc1cccc(-c2n[nH]cc2C(=O)NC(C)c2n[nH]c(C)n2)c1` (centres undefined), the INHIBITION turned out to be 64.2%. In the case of `O=C(c1ccccc1-c1nnn[nH]1)N1CCOC(C(F)(F)F)C1` (centres undefined), the INHIBITION turned out to be -12.13%. Consider `CC(CNC(=O)N1CCN(c2cnccn2)CC1)Cc1cccs1` (centres undefined), for which the INHIBITION is recorded as 17.75%. For `Cc1nc(C2CCN(C(=O)c3cscn3)CC2)c2sccn12`, the INHIBITION is reported as 45.5%. As for `CN1CCC2(CCN(c3ncc(F)cn3)CC2)C1=O`, the INHIBITION is 34.19%. Take `Cc1cc(C(=O)Nc2n[nH]c(C3CC3)n2)c2c(C)noc2n1`: the INHIBITION is given as -54.55%.

On to `CCCC(=O)N(C)c1cccc2ncccc12`, for which the INHIBITION came to 28.14%. Take `Cc1nc(C2CCCN2CC(=O)N2CCc3ccccc32)no1` (centres undefined): the INHIBITION turned out to be 47.93%. The figure for `CCc1cnc(C)nc1NC(C)C(=O)Nc1cc(F)ccc1C` (centres undefined) is 20.32%; for `CN(C)CCCn1ccnc1C1CCCN(c2ncc(Cl)cc2F)C1` (centres undefined) it is -18.59%. With `Fc1cccc(C2(CNC3CCOC4(CCOCC4)C3)CCOCC2)c1` (centres undefined), the INHIBITION amounted to -8.87%. As to `Cc1cc(CNCCNS(C)(=O)=O)sc1Br`, the INHIBITION is recorded as 20.76%. As to `CN(C)C1COC2(CCN(S(=O)(=O)c3ccc(F)cc3)CC2)C1` (centres undefined), the INHIBITION is reported as 42.4%. For `COCCc1noc(CN2C(=O)OC[C@@H]2C(C)C)n1`, the INHIBITION is on record as -7.66%. Turning to `Cn1c(CCNC(=O)Nc2cn[nH]c2)nc2ccc(F)cc21`, the INHIBITION was found to be 55.36%. As for `CCC(=O)Nc1ccc(C(C)NC(=O)COC)cc1` (centres undefined), the INHIBITION stood at -64.67%.

With `Cc1nccn1-c1ncccc1NC(=O)CCOCC(C)C`, the INHIBITION is listed as 53.54%. With `CCN(C(=O)Nc1cccnc1OC)C1CC1`, the INHIBITION is -14.3%.

Consider `O=C(NCc1nnc2n1CCCCC2)N(CC1CCOC1)C1CC1` (centres undefined), for which the INHIBITION amounted to -1.21%. In the case of `Cc1cc(C)c(OCC(=O)NS(=O)(=O)c2cccnc2)c(C)c1`, the INHIBITION was -76.17%. For `Cc1cnn(CC2CCCN2Cc2coc(-c3ccc(F)cc3)n2)c1` (centres undefined), the INHIBITION is recorded as 7.8%.

In the case of `Fc1cccc(CN2CCC(c3cc4ncccc4cn3)CC2)c1F`, the INHIBITION was -27.12%. For `Cc1ccc(CN2CC[C@@H](O)[C@@H]2Cc2ccccc2)o1`, the INHIBITION was found to be 14.65%. Consider `O=C(c1ccccn1)N(CCO)Cc1cc(Br)ccc1F`, for which the INHIBITION is -46.83%. For the molecule `CC1CS(=O)(=O)CCN1CCCc1ccc(Cl)cc1` (centres undefined), the INHIBITION is -15.12%. Take `CCN(CC)CCNC(=O)c1nn(CC)cc1Cl`: the INHIBITION came to 54.07%.

Turning to `Cc1cc(C(=O)N2CCn3cc(CN4CCOCC4)nc3C2)no1`, the INHIBITION is reported as 22.68%. Consider `O=C(Cc1cccc2ccccc12)N1CCC(Nc2cccnn2)CC1`, for which the INHIBITION came out at -58.05%. For the molecule `COCCN1CCCn2cnc(CNC(=O)N(C)C)c2C1`, the INHIBITION is 2.33%.
